Bioassay records as filed in PubChem.
Hits are enriched below; roughly 4.2% of the tested compounds scored in any of these assays.
BJeLR viability: kills HRASV12-expressing BJeLR cells; 300,000 compounds, 0.17% hits; inhibition, % (concentration not given with the values); BJeLR (HRASV12) viability, CellTiter-Glo ATP luminescence, 48 h; AID 1554; in the data active = inhibition above about 50%
PrPC surface inh: cell surface PrPC inhibition, primary TR-FRET screen; P04156; TR-FRET read-out; inhibition, % at 13.8 µM; 370,000 compounds, 0.43% hits; AID 720596; in the data active = inhibition above about 24%; also: 0% = median of the test wells and 100% = reference compound wells
GDH-TPI counter: GDH-TPI coupled enzyme inhibition counter-screen; AID 588335; GDH-TPI coupled enzyme counterscreen, NADH absorbance; 360,000 compounds, 1.2% hits; inhibition, % at 4.8 µM; in the data active = inhibition above about 30%;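 also: 0% = DMSO wells and 100% = wells lacking the enzyme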
RecA intein inh: inhibitors of M. tuberculosis RecA intein splicing | P9WHJ3 | cell-free RecA intein splicing, fluorescence | inhibition, % (no concentration beside the values) | 290,000 compounds, 0.75% hits; in the data active = inhibition above about 30%;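 also: 0% = vehicle wells and 100% = reference inhibitor control wells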
FBA Mtb inh: Mtb fructose-bisphosphate aldolase inhibition; P9WQA3; purified M. tuberculosis FBA, fluorescence read-out; inhibition, % at 1 µM; 360,000 compounds, 2.3% hits; in the data active = inhibition above about 27%;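 also: 0% = vehicle and 100% = reference inhibitor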
Target sequence (P9WQA3 whole entry, looked up): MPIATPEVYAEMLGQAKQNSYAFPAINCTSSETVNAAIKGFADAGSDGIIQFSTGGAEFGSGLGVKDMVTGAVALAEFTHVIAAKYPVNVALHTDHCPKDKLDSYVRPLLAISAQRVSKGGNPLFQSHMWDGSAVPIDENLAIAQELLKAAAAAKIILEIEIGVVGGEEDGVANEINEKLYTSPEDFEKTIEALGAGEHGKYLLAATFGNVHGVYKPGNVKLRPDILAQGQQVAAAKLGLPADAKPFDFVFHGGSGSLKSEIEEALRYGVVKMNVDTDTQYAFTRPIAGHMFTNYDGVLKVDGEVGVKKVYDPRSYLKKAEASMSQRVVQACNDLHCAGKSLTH
An asterisk follows results filed as active; i = inactive; · = no result given; + = active, no number.

SMILES	BJeLR viability	PrPC surface inh	GDH-TPI counter	RecA intein inh	FBA Mtb inh
CC(=O)c1ccc(Nc2cc(C)nc3nc(C)nn23)cc1	-7.2	-2.6	30.7*	2.2	-0.7
COC(=O)[C@]12C[C@H](CC(=O)NCc3cccc4ccccc34)C(=O)N(Cc3ccccc3)C1=C[C@H](C1CCCC1)O[C@@H]2C	·	1.3	·	·	·
Cc1cccc(C(O)c2ncc(-c3ccc(Cl)cc3)[nH]2)c1C (centres undefined)	·	3.2	1.8	·	-2.6
CC(C)OC(=O)C1C2C=CC3(CN(Cc4cccs4)C(=O)C13)O2 (centres undefined)	1.6	-1.6	-4.3	0.1	122.7*
CCOC(=O)CC[C@H]1CC[C@]2(CCCN(S(C)(=O)=O)C2)O1	·	9.3	·	·	·
CCc1nnc(NS(=O)(=O)c2ccc(NC(=O)OC)cc2)s1	10.1	-0.4	10.8	-1.3	5.0
CCOC(=O)CNC(=O)c1ccccc1Br	-2.8	6.5	3.0	0.4	+
COc1ccc(Cc2nnc(N/N=C/c3ccc(N(C)C)cc3)[nH]c2=O)cc1OC	-15.8	7.5	77.9*	-0.9	-2.3
COCCOC(=O)N(C)C[C@@H]1OCCCC[C@H](C)Oc2ccc(NC(=O)Nc3ccccc3)cc2C(=O)N([C@@H](C)CO)C[C@H]1C	·	0.8	·	·	·
Cc1ccc(Cn2cc(CN(C)S(=O)(=O)c3ccccc3Br)nn2)cc1	·	-4.5	·	·	·
CCN(CCCCN1C(=O)c2ccccc2C1=O)c1ccc2c(c1)C(=O)N(C)C2=O	3.8	-5.5	43.4*	-7.8	1.5
COCc1cc(=O)n2[nH]cc(-c3ccccc3)c2n1	11.9	-1.7	22.8	-0.2	132.6*
Cc1cccc(C)c1NC(=O)[C@@H]1CC(=O)O[C@@H]1c1ccccc1	·	2.5	·	·	·
CCOC(=O)c1cc2c(=O)n3ccccc3nc2n(Cc2ccco2)c1=NC(=O)c1ccccc1OC	-5.3	-15.8	24.4	-301.2	+
O=C(O)c1ccc(-c2nc3ccccc3[nH]2)cc1	1.6	-0.5	5.0	12.4	+
Cc1ccc2nc(-c3cccc(S(=O)(=O)N4CCCC4)c3)cn2c1	-8.4	1.5	10.6	0.4	3.5
CN(C)C(=O)/C(=C/c1ccc(-c2cccc([N+](=O)[O-])c2)o1)NC(=O)c1ccccc1	-2.0	-18.8	52.9*	0.6	-3.4
COc1ccc(-n2c(COc3ccc(C)cc3)nnc2SCC(=O)Nc2ccc(S(=O)(=O)Nc3cc(C)nc(C)n3)cc2)cc1	·	-4.5	·	·	·
C=CCN=C1NC(c2ccc(F)cc2)C(C(=O)OC)=C(C)N1C (centres undefined)	·	-6.6	·	·	·
Cn1c2ccccc2c2cc(C(=O)NNS(=O)(=O)c3ccc(F)cc3)sc21	-2.2	2.1	34.3*	6.9	23.4
CC1=CC(=C(C#N)C#N)C=C(C)N1CCN1CCNCC1	4.4	4.5	30.9*	-9.9	-2.4
CC(=O)/C=C/n1c(=S)oc2ccccc21	70.6*	7.1	·	7.6	·
COc1cccc(NC(=O)C2CCCN2C(=O)Nc2cccc3c2OCO3)c1 (centres undefined)	·	13.9	·	·	·
CCOC(=O)c1sc2nc(N3CCOCC3)c3c(c2c1N)CCC3	-10.9	6.5	30.3	-0.4	124.9*
COc1ccc(CCC[C@@H](CCC(=O)N(c2ccccc2)c2ccccc2)CCc2ccccc2)cc1	·	1.0	·	·	·
SMILES	BJeLR viability	PrPC surface inh	GDH-TPI counter	RecA intein inh	FBA Mtb inh
Cc1cc(=O)[nH]c(N/N=C/c2ccc(F)cc2)n1	3.0	-5.7	4.3	2.7	4.1
CCNC(=O)c1cc2c(=O)n3cccc(C)c3nc2n(Cc2ccc(C)cc2)c1=N	1.9	-15.7	4.1	i	111.9*
Cc1cccnc1NC(=O)CSc1ncnc2sc(C)c(C)c12	-1.6	15.4	1.4	1.1	1.9
O=C(O)C1c2ccccc2C(=O)N(Cc2ccc(F)cc2)C1c1ccncc1 (centres undefined)	-2.2	4.0	2.3	0.0	1.3
Cc1ccn2c(C(=O)N/N=C/c3ccc(CNC(=O)C(=O)Nc4ccc(C)c(C)c4)o3)c(C)nc2c1	4.4	·	·	0.9	·
Cn1c(SCC(=O)Nc2ccccc2-c2ccccc2)nnc1-c1ccccc1	·	2.5	·	·	·
Cc1cccn2c(=O)c3cc(C(=O)N4CCCCC4C)sc3nc12 (centres undefined)	·	-10.4	15.5	·	22.9
O=c1[nH]cccc1-c1nc2ccccc2[nH]1	9.4	-0.1	42.4*	-1.0	+
N#Cc1cnc(Nc2nc3ccccc3o2)nc1-c1ccccc1	8.1	-3.3	33.3*	-1.7	-5.2
COc1cccc(-c2ccc(C#N)c(OC(=O)c3c(Cl)cccc3Cl)n2)c1	-4.1	-0.7	6.6	-0.8	10.4
CCCCNC(=S)N/N=C/c1cccc(OCC)c1O	-1.5	-2.7	33.3*	0.6	1.2
CSc1ccc(C(=O)NCC2CCN(C(=O)C(=O)c3cc4ccccc4o3)CC2)cc1	·	-8.6	·	·	·
COc1cccc(NC(=S)NCc2ccc3c(c2)cc(C)n3C)c1	5.9	18.8	2.6	5.0	0.5
CCC[C@H]1[C@@H](NC(=O)c2cccc(C(F)(F)F)c2)CC[C@@]23CCCN2C(=O)CCC[C@@H]13	·	-5.3	·	·	·
C=C(C)COc1ccc2c(C)c(CC(=O)N3C[C@H]4C[C@@H](C3)c3cccc(=O)n3C4)c(=O)oc2c1C	-15.8	2.5	12.5	1.1	124.5*
c1ccc(-c2nc3ccccc3nc2-c2ccc(CN3CCC4(CC3)CNc3ccccc34)cc2)cc1	·	4.1	·	·	·
CC(C)(C)c1ccc(-c2nc(C#N)c(N3CCC(C(N)=O)CC3)o2)cc1	2.2	6.3	21.0	-2.9	166.0*
COC(=O)Cn1c(=NC(=O)c2ccc(OC)cc2)sc2cc(OC)ccc21	7.3	0.7	36.1*	-3.0	10.8
COc1ccc2c(Cl)c(C(=O)N/N=C3\CCCC(=O)C3)sc2c1	-1.2	-1.7	34.1*	2.6	-4.6
Cc1ccc(CN2CCCCC(NC(=O)c3ccc4ccccc4c3)C2=O)cc1 (centres undefined)	·	8.6	·	·	·
O=C1NC(=O)/C(=C/c2ccco2)N1	·	-8.3	39.7*	·	-1.9
CN(C)C=Nc1ccc2nn(-c3ccccc3)nc2c1	-4.6	-10.2	10.1	-25.9	176.6*
COCCCNC(=O)c1ccc2c3c(onc13)-c1ccccc1C2=O	51.4*	·	2.3	36.9*	-1.0
Cn1c(SCCc2ccccc2)nnc1-c1ccco1	·	0.8	·	·	·
Cc1c(Cl)cccc1NC(=O)CC1SCCNC1=O (centres undefined)	8.3	-6.9	3.9	-2.0	2.5
Cc1ccc(OCc2nnc(SCC(=O)Nc3ccccc3-c3ccccc3)n2Cc2ccco2)cc1	·	14.4	·	·	·
O=C1CCC[C@H]2C[C@H](NCc3cccnc3)CC[C@]23CCCN13	·	-4.1	·	·	·
COc1ccccc1-n1cnc2cc(NCc3cccs3)ccc21	60.2*	23.5	-0.8	12.3	1.5
N#Cc1nc(-c2cccc(Cl)c2)oc1N1CCC(C(N)=O)CC1	4.1	-4.0	5.7	-2.2	+
CCN1C(=O)/C(=C/N(C)C)c2ccccc21	-5.3	4.3	37.3*	1.4	-0.8
